These results are taken from PubChem BioAssay (Tox21).

Inconclusive results are not listed. A call without a number means that no potency is given here. Calls of active or inactive are those of the source. The call rests on the fitted dose curve.

A short description of the assay: qHTS assay for small molecules that induce genotoxicity in human embryonic kidney cells expressing luciferase-tagged ATAD5 - cell viability (AID 651634). Further: nearly all actives have a fitted effect of over 25% in size. The conditions noted are these: HEK293T ATAD5-luc cells viability, CellTiter-Fluor, 15.5 h; series mostly up to 83.3 µM. An excerpt: National Center for Advancing Translational Sciences [NCATS]
NIH Chemical Genomics Center [NCGC]
U.S. Environmental Protection Agency [EPA]
National Institutes of Environmental Health Sciences [NIEHS]
National Toxicology Program [NTP]
U.S. Food and Drug Administration [FDA]
Enhanced Level of Genome Instability Gene 1 (ELG1; human ATAD5) protein levels increase in response to various types of DNA damage. Using a luciferase reporter-gene tagged with ElG1, a cell-based assay [developed by Kyungjae Myung, NHGRI, NIH] was used to measure the induction of ATAD5 in human embryonic kidney cells (HEK293T). So, increase in luciferase activity can be used to identify the compounds that cause genetic stress. In addition to genotoxicity, these cells were also used to test for cytotoxicity by measuring the protease activity within live cells.
Tox21 Assay Protocol Summary:
For cytotoxicity screening, 2,000 cells in 5 uL/well were dispensed into white, solid-bottom 1536-well plates using a Multidrop Combi (Thermo Scientific) dispenser. Following transfer of 23 nL compound or DMSO vehicle by a pin tool, the plates were incubated 15.5 hr at 37C and 5% CO2. 1 ul CellTiter-Fluor reagent (Promega, Madison, WI) was then added to each plate and following 30 min incubation at 37C, fluorescence intensity was quantified on a ViewLux CCD-based plate reader.
With `N#Cc1ccc(C(c2ccc(C#N)cc2)n2cncn2)cc1`, the Potency entry is “inactive”.

Take `CC(CNC1CCCCC1)OC(=O)c1ccccc1` (stereo not given): the Potency entry is “inactive”.

As for `Cc1ccc(C(C)C)cc1O`, the Potency entry is “inactive”.

`CCc1cc(Cl)c(OC)c(C(=O)NC[C@@H]2CCCN2CC)c1O`: the Potency result was “inactive”.

Regarding `Cc1ccccc1C(=O)Nc1ccc(C(=O)N2CCCC(O)c3cc(Cl)ccc32)c(C)c1` (stereo not given), the Potency entry is “inactive”.

For the compound `CN(C)C(=O)NC1(c2ccccc2)CCN(CCC[C@]2(c3ccc(Cl)c(Cl)c3)CCCN(C(=O)c3ccccc3)C2)CC1`, the Potency result is “inactive”.

Turning to `C=CCCC=C`, the Potency result was “inactive”.

For `CC(C)OC(C)C`, the Potency entry is “inactive”.

With `CCCCN1C[C@H](O)[C@@H](O)[C@H](O)[C@H]1CO`, the Potency result is “inactive”.

Consider `CCCCNc1cc(C(=O)O)cc(S(N)(=O)=O)c1Oc1ccccc1`, for which the Potency result was “inactive”.

`C=CC(C)(O)CC/C=C(\C)CCC=C(C)C` (stereo not given): the Potency entry was “inactive”.

Consider `CN(C)CC[C@@H](c1ccc(Cl)cc1)c1ccccn1`, for which the Potency result was “inactive”.

Regarding `CCCCCCCCc1ccc(S(=O)(=O)O)cc1`, the Potency result is “inactive”.

As to `O=C(O)[C@@H](O)[C@H](O)[C@H](O)[C@@H](O)C(=O)O`, the Potency result was “inactive”.

Take `CCOc1ccc(NS(=O)(=O)c2ccc(N)cc2)nn1`: the Potency entry was “inactive”.

As for `COc1cc(N)c(Cl)cc1C(=O)NC1CCN(Cc2ccccc2)CC1`, the Potency result is “inactive”.

For the compound `CC1(O)CSC(C)(O)CS1` (stereo not given), the Potency result is “inactive”.

For `CCN(O)CC`, the Potency result was “inactive”.

On to `CCCCNC(=S)NCCCC`, for which the Potency entry was “inactive”.

Regarding `CC1(C)O[C@@H]2C[C@H]3[C@@H]4CCC5=CC(=O)CC[C@]5(C)[C@@]4(F)[C@@H](O)C[C@]3(C)[C@]2(C(=O)CCl)O1`, the Potency entry is “inactive”.

For `CC1=C(O)C(=O)OC1C` (stereo not given), the Potency entry is “inactive”.

Regarding `CCOC(=O)C1CC(=O)C(=C(O)C2CC2)C(=O)C1` (stereo not given), the Potency result was “inactive”.

Regarding `O=C1C=CC(=O)O1`, the Potency entry was “inactive”.

In the case of `CCC(=O)Nc1ccc(O)cc1`, the Potency result is “inactive”.

As to `CN1CCN(C2=Nc3cc(F)ccc3Cc3ccccc32)CC1`, the Potency result is “inactive”.

For the compound `COc1cc(C)ccc1C(C)C`, the Potency entry was “inactive”.

For the compound `Cc1cccc(C)c1NC(=O)CN1CCCCCC1`, the Potency entry is “inactive”.

In the case of `COc1cc2c(cc1N)oc1ccccc12`, the Potency result is “inactive”.

Consider `CCN(CCCc1ccccc1)CCCc1ccccc1`, for which the Potency entry was “inactive”.

On to `CC(C)=CCC[C@](C)(O)[C@@H]1CC=C(C)CC1`, for which the Potency result is “inactive”.

On to `Cc1cc(S(=O)(=O)O)c(N)cc1Cl`, for which the Potency entry was “inactive”.

Take `CC(C)CC(=O)OCc1ccccc1`: the Potency entry was “inactive”.

Regarding `C=CC1CO1` (stereo not given), the Potency result is “inactive”.

On to `CC(C)NCC(O)COc1ccc(CCOCC2CC2)cc1` (stereo not given), for which the Potency entry is “inactive”.

In the case of `CCCOCCC`, the Potency entry is “inactive”.

On to `CC(=O)OC1C2(C)CCC(C2)C1(C)C` (stereo not given), for which the Potency result is “inactive”.

For `CCN[C@H]1CN(CCCOC)S(=O)(=O)c2sc(S(N)(=O)=O)cc21`, the Potency result was “inactive”.

For the compound `CC(C)Nc1nc(N)nc(Cl)n1`, the Potency entry is “inactive”.

Turning to `CN1C(=O)CC(c2ccccc2)C1=O` (stereo not given), the Potency result was “inactive”.

As to `O=c1oc2c(O)c(O)cc3c(=O)oc4c(O)c(O)cc1c4c23`, the Potency entry is “inactive”.
